For 39 molecules, growth results are on record in PubChem BioAssay (NCI).

Where “and” joins values, the source holds several entries; their conditions need not be identical. Equal values may be shown once. About 83,000 compounds went through this panel and 20% of them were active in at least one assay; those are over-represented in the sample as a whole.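 Single-dose data. Exposure time 48 hours. Values below 10 considered active.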 Unmarked numbers belong to inactive results. Calls of active or inactive are those of the source.

The subject of the assay is HL-60(TB) leukemia. As to the kind of experiment: NCI-60 one-dose screen, 48 h (100 = growth as untreated, 0 = no growth, -100 = all killed). Particulars: 10 µM unless noted.
With `O=C1C=CC(=O)N1c1ccc(N2C(=O)C=CC2=O)cc1`, the growth is -50.6% (active).
In the case of `COc1ccc2c(c1)C(=O)/C(=C/c1ccc([N+](=O)[O-])o1)O2`, the growth was -42.3% (active).
Take `CCN1CCN(Cc2cn(CC(=O)Nc3ccc4c(ccn4Cc4ccccc4)c3)nn2)CC1`: the growth was 95.5%.
As to `ClCC(Cl)C1CCC(Cl)C(Cl)C1` (centres undefined), the growth was 89.6%.
`CN1CCN(CCCOc2ccc3nc(Nc4ccc(C(F)(F)F)c(Cl)c4)ccc3c2)CC1`: the growth is 12.5%.
As for `Cc1cc(N=Nc2ccc(-c3ccc(N=Nc4ccc(O)c(C(=O)O)c4)cc3)cc2)c(N)c(N=Nc2ccc(C(=O)O)cc2)c1N`, the growth was 81%.
Consider `CC1=C(CCC(C)N(C)Cc2ccc(OCCCN3CCCC3)cc2)C(C)(C)CCC1` (centres undefined), for which the growth is 24.6%.
Consider `N#Cc1c(O)c2c(c(O)c1C#N)C(=O)c1ccccc1C2=O`, for which the growth is -38.1% (active).
Regarding `COc1ccc(C2C=C(c3ccc(OC)c(OC)c3)N=C3SC=C(C)N32)c(Br)c1` (centres undefined), the growth was 101%.
On to `COc1ccc(-c2nc3ccc4[nH]ncc4c3c3c2CCCC3)cc1B(O)O`, for which the growth is 64.6%.
For the molecule `O=C1c2ccccc2C(=O)c2c1oc1c2c(=O)[nH]c2ccccc21`, the growth is 2.26% (active).
As to `CC1OC2CC(=O)OC2C2=C1C(=O)c1c(O)cccc1C2=O` (centres undefined), the growth was -47.8% (active).
Regarding `CCCCOC(=O)c1c(C)[nH]c(/C=C2\N=C(c3ccc[nH]3)C=C2OC)c1C`, the growth is 8.01% (active).
`CCCCCCCCCCNCCSS(=O)(=O)O`: the growth is 79%.
As for `CC(CN(C)C)CN1c2ccccc2Sc2ccccc21` (centres undefined), the growth was 91.3% and 105% and 94.5%.
As to `Cc1nn(-c2ccc(Cl)cc2)c(=O)n1CCn1cnc2ccccc21`, the growth is 102%.
With `CCCCNc1ccc(C#N)c(OCCN(CC)CC)c1` the figure was 88.8%; with `CCOc1ccc2nc3ccc(Cl)cc3nc2c1`, 63.7%; with `N#Cc1nn(-c2cc(=O)[nH]c3ccc(Cl)cc23)c(N)c1C#N`, 0.972% (active).
As to `COc1cc(NCCCCCNC(C)C)c2ncccc2c1`, the growth is 104% and 58.4%.
In the case of `O=[N+]([O-])c1ccc(Nc2nc(NCCN3CCOCC3)ncc2[N+](=O)[O-])cc1` it was 102%.
Take `COc1cc(/C=C/c2cc(/C=C/c3ccc(O)c(OC)c3)n(-c3c(Cl)cccc3Cl)c(=O)n2)ccc1O`: the growth is 13.5%.
For the molecule `COc1ccc(OC)c(-c2c(C#N)c(-c3cccs3)nc3c2c(-c2ccccc2)nn3-c2ccccc2)c1`, the growth was 107%.
As for `COc1ccc(C2CC(c3ccc(Nc4nc(Nc5ccccc5)nc(Nc5ccccc5)n4)cc3)=NN2C(C)=O)cc1` (centres undefined), the growth is 95.1%.
For `COc1ccccc1NC(=O)OCC#CCOC(=O)Nc1ccccc1OC`, the growth was 85.4% and 64.8%.
Regarding `COc1cc(-c2nc3cc(Cl)c(Cl)cc3[nH]2)ccc1OCC(=O)N=Nc1c(O)[nH]c2ccc([N+](=O)[O-])cc12`, the growth is 94.9%.
For the molecule `O=c1nc2c(-c3nc4ccccc4s3)n[nH]n2c2sc3c(c12)CCCC3`, the growth is 99.4%.
For the molecule `O=C(Nc1nc2cc(C(=O)N3CCN(C(c4ccccc4)c4ccccc4)CC3)ccc2o1)c1ccc(NC2CCCCC2)c([N+](=O)[O-])c1`, the growth was 82%.
With `CCC1=C[C@@H]2C[C@]3(C(=O)OC)c4[nH]c5ccccc5c4CC[N@+](CC(=O)Nc4cc5c(cc4OC)N(C)[C@H]4[C@@](O)(C(=O)OC)[C@H](OC(C)=O)[C@]6(CC)C=CCN7CC[C@]54[C@@H]76)(C2)[C@H]13`, the growth was 116%.
With `N=C(N)N=Nc1ccc(O)cc1` the figure was 69% [100 µM]; with `CCOc1ccc(NC2=C(Cl)C(=O)c3ccccc3C2=O)cc1`, 32%.
`COc1cc(Nc2nc(N[C@H]3CCCC[C@@H]3N)nc3cc[nH]c(=O)c23)cc(OC)c1`: the growth was 16.2%.
For `COc1cc(OC)cc(-c2ccc(-c3ccc(C(=N)N)cn3)o2)c1`, the growth is -65.7% (active).
Take `COc1ccc(-c2nc(SCCC(C)C)nc(Nc3ccc(F)c(Cl)c3)c2C#N)cc1`: the growth is 107%.
In the case of `CC1(c2ccccc2O)NN=C(/N=C/c2cccc([N+](=O)[O-])c2)N1C(Cc1c[nH]c2ccccc12)C(=O)O` (centres undefined), the growth is 120%.
Consider `OCCN1CCN(CC/C=C2\c3ccccc3Sc3ccc(Cl)cc32)CC1`, for which the growth is 14.2% and 19.5%.
Turning to `CN(C)c1ccc(-c2cc(-c3ccc(Nc4nc(Nc5ccc(Cl)cc5)nc(Nc5ccc(Cl)cc5)n4)cc3)no2)cc1`, the growth is 3.2% (active).
On to `O=C(NNc1ccccc1)c1ccccc1`, for which the growth was 7.78% (active) and -1.5% (active).
With `COC(=O)CNC(=O)C(=O)c1c(O)c(O)c(C(C)C)c2cc(C)c(-c3c(C)cc4c(C(C)C)c(O)c(O)c(C(=O)C(=O)NCC(=O)OC)c4c3O)c(O)c12` the figure was 24.6%.
